M18AAP inhibitor: blocks P. falciparum M18 aspartyl aminopeptidase; recombinant PfM18AAP, H-Glu-NHMec fluorogenic cleavage; inhibition, % at 7.35 µM; 290,000 tested, 1.2% active; AID 1822;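 active = inhibition above the campaign mean inhibition over all tested compounds plus 3 SD, cut at about 28% in these data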;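 note: 0% = plate median of test compound wells and 100% = 2 mM ZnCl2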
Rce1 inh: inhibitors of yeast Ras-converting enzyme; calls only; 290,000 tested, 0.27% active; yeast membranes, quenched prenylated peptide cleavage fluorescence;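 active = fall in fluorescence gain of 50% or more versus controls, with final raw signal at or below 3038400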;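 note: plate controls were neutral control wells for no effect and wells lacking membranes for full effect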
PLC-gamma1 inh: blocks human PLC-gamma1 enzyme activity | P19174 | 370,000 tested, 0.84% active | purified PLC-gamma1, fluorogenic substrate, fluorescence | AID 720700 | inhibition, % at 12.2 µM
GC-B act: GC-B (human) receptor activation; P20594; HEK293-GC-B cells, CNP EC30, cGMP TR-FRET; 0% at EC30 CNP, 100% saturating CNP; activation, % at 10 µM; 370,000 tested, 0.11% active;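 active = activation at 10 µM reaching about 35% in either raw or pattern-adjusted values, limit read from the data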
NPR1 activator: GC-A (human) enzyme activation. P16066. HEK293 GC-A cells, cGMP TR-FRET, EC30 ANP; 0% at EC30 ANP, 100% saturating ANP. activation, % at 10 µM. 370,000 tested, 0.14% active. AID 1671463; in the data active = activation above about 40%
PLC-beta3 inh: blocks human PLC-beta3 enzyme activity. inhibition, % at 12.2 µM. Q01970. Purified PLC-beta3, fluorogenic substrate, fluorescence. 370,000 tested, 0.18% active. AID 720704; in the data active = inhibition above about 11%;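 note: 0% = median of compound wells on plate and 100% = full blocker control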
PLCg1 ctr: counter-screen for PLC-beta3 inhibitors: inhibitors of human PLC-gamma1. shares compounds with PLC-gamma1 inh. purified PLC-gamma1, fluorogenic substrate, fluorescence. inhibition, % at 12.3 µM. 3,300 tested, 3.1% active
PLCbeta3 conf: confirmation of human PLC-beta3 inhibitors; shares compounds with PLC-gamma1 inh; purified PLC-beta3, fluorogenic substrate fluorescence; inhibition, % at 12.3 µM; 3,300 tested, 1% active; AID 743261; in the data active = inhibition above about 11%
* hit, by the source's call; i = inactive; . = no result shown. Hits are enriched below; roughly 2.2% of the tested compounds scored in any of these assays. Cut-off read from the data, not from the text of the source, unless noted: active = inhibition above about 9.5%; inactive = the rest.

SMILES	M18AAP inhibitor	Rce1 inh	PLC-gamma1 inh	GC-B act	NPR1 activator	PLC-beta3 inh	PLCg1 ctr	PLCbeta3 conf
Cc1cccc(OCCCC(=O)Nc2ccc(N(C)C)cc2)c1	10	i	-3	-6	-3	-2	.	.
COC(=O)NNC(=O)C12CC3CC(CC(C3)C1)C2	-5	i	14*	1	1	5	-6	-3
Oc1ccccc1C1=NCCNC(C(F)(F)F)=C1	2	i	-1	0	0	2	.	.
Cc1nc([N+](=O)[O-])cn1CCCCN1C(=O)c2ccccc2C1=O	-2	i	11*	-4	1	1	0	-2
CSc1ncccc1C(=O)NC1CCCc2c1cnn2-c1ccc(C)c(C)c1 (stereo not drawn)	-10	i	11*	4	-4	-8	2	0
Cc1ccc(C(=O)n2ccc3ccc(-c4ccc5ccn(Cc6ccc(C#N)cc6)c5c4)cc32)cc1	.	.	-86	3	1	-135	.	.
COc1ccc(C2CC(=O)C(c3cccc(OC)c3)=CN2Cc2ccccc2)cc1 (stereo not drawn)	.	.	-22	0	-2	-30	.	.
C(#CC1=CCCCC1)CNCC1CC1	.	.	-4	-3	5	-8	.	.
Cc1cccc(NC(=O)CN2C(=O)CCSc3ccccc32)c1C	.	.	-2	-21	-17	1	.	.
COC(=O)[C@@H]1CCCN1C(=O)[C@@H](NC(=O)OC(C)(C)C)C(C)C	.	i	8	9	3	14*	-4	1
O=C(Nc1ccc(N2CCN(C(=O)c3cccs3)CC2)c(Cl)c1)c1ccco1	5	i	14*	3	5	3	-4	-7
CCCCn1cnc2c1c(=O)[nH]c(=O)n2CCCC	1	i	7	1	-1	11*	-4	7
O=C(Nc1ccc(C(O)c2ccccc2)cc1)[C@@H]1O[C@H](CO)[C@H](O)[C@H](O)[C@H]1O (stereo partly drawn)	.	.	14*	4	2	8	-7	-2
CN(C)C(=O)CCc1nc(-c2ccc(C(C)(C)C)cc2)no1	12	i	12*	-3	0	5	-8	-1
CCCCn1cc([N+](=O)[O-])nc1C	3	i	0	5	1	-8	.	.
O=C(Nc1nc(C2C3CC4CC(C3)CC2C4)cs1)c1cc2cc([N+](=O)[O-])ccc2oc1=O (stereo not drawn)	1	i	14*	12	2	8	6	-1
O=C(c1cnc(-c2ccccc2)s1)c1ccc(Cl)cc1Cl	-2	i	9.7*	-2	2	2	-2	-2
OCC[C@H]1C[C@@H](O)[C@H](O)[C@]2(CCc3ccccc3O2)O1	.	.	9	7	1	11*	-5	1
CC(C)C[C@@H](CO)N1Cc2nnn(Cc3ccccc3)c2-c2ccccc2S1(=O)=O	.	.	-2	3	-2	5	.	.
CC(C)(C)OC(=O)CNC(=O)c1nc[nH]c1C(=O)NCc1ccc(CNC(=O)OC(C)(C)C)cc1	-1	i	1	4	5	-2	.	.
Cc1ccc(NC(=O)C2CCCN2S(=O)(=O)c2cccnc2)c(C)c1 (stereo not drawn)	.	.	-3	-6	5	-2	.	.
Cc1ccc(O)c(NC(=O)CCCC(=O)O)c1	2	i	-2	7	-1	0	.	.
CC(C)Cc1cc(C(=O)Nc2cc(C(F)(F)F)ccc2Cl)no1	5	i	12*	-10	-3	3	-6	-4
CC(=O)Nc1ccc(-c2csc(NNC(=O)c3ccc(C)cc3)n2)cc1	19	i	-21	-2	-1	-26	.	.
CC(C)(C)C(=O)Cn1c[n+](N)cn1	4	i	10*	-1	0	3	-5	-1
SMILES	M18AAP inhibitor	Rce1 inh	PLC-gamma1 inh	GC-B act	NPR1 activator	PLC-beta3 inh	PLCg1 ctr	PLCbeta3 conf
Cn1c(=O)[nH]c(=O)c2c1ncn2CCN1CCOCC1	-4	i	5	-6	0	11*	-4	-4
Clc1cc(Cl)cc(CNC2CCC23CCC(c2ccccc2)CC3)c1 (stereo not drawn)	.	.	1	-1	-3	1	.	.
CCCN1CCCCC(NC(=O)c2ccc3ccccc3c2)C1=O (stereo not drawn)	.	.	0	-3	5	-2	.	.
O=C(/C=C/c1cccc([N+](=O)[O-])c1)N1CC[C@@]2(O)CCCC[C@H]2C1	4	i	10*	4	-3	2	0	-2
CCOc1ccc(NC(=O)CC2SC(=O)N(c3ccccc3)C2=O)cc1 (stereo not drawn)	3	i	9.9*	3	13	4	-9	-7
O=C(NCc1cccs1)c1cc2c(s1)CCCC2	-2	i	11*	-4	5	7	0	5
COc1ccc2c(c1)CN1C(=O)N(Cc3ccccc3)S(=O)(=O)CC21 (stereo not drawn)	.	.	3	1	-2	4	.	.
COC(=O)[C@@H](NC(=O)Nc1cccc(Br)c1)C(C)C	-1	i	1	1	4	2	.	.
CN(C(=O)COC(=O)c1ccccc1Nc1ccccc1)C1CCS(=O)(=O)C1 (stereo not drawn)	-7	i	-33	0	3	-41	.	.
CN1C(=O)C[C@@](C#N)(C(=O)N2CCOCC2)[C@H]1c1ccccc1	.	.	0	7	3	3	.	.
O=C1CS(=O)(=O)c2ccccc2N1	-2	i	24*	4	-2	-4	21*	2
COc1cccc(-n2c(C)nn(C)c2=O)c1	-1	i	.	.	.	.	.	.
CC(C)c1onc(C(=O)N2CCOCC2)c1[N+](=O)[O-]	-7	i	8	3	-2	13*	-5	-1
O=C(CN(CCc1ccccc1)S(=O)(=O)c1ccccc1)N1CCOCC1	.	.	0	4	2	3	.	.
O=C(NNc1nc2c(F)cccc2s1)C1COc2ccccc2O1 (stereo not drawn)	1	i	-1	-2	2	-2	.	.

Compound activity as filed in PubChem BioAssay.
